Compound activity as filed in PubChem BioAssay.
The entries come from a sample that favours hits as a whole.
Pf Dd2 growth: Plasmodium falciparum Dd2 growth inhibition | P. falciparum Dd2 growth, SYBR Green, 72 h | Potency, µM (highest dose often 28.9 µM), most hits filed as inhibitors | 120,000 compounds, 4.3% hits | AID 1347417; active = well fitted inhibition curve with a large enough effect; note: nearly all actives have a fitted effect of over 65% in size
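Readout: SYBR Green fluorescence, 485 nm excitation, 535 nm emission, after ~16 h lysis at 37C. Before that, Dd2-infected red cells (2.5% hematocrit) grew 72 h with compound, 29 uM top final concentration.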
Of the large screens only hits and unclear results are named; the others gave an inactive call; ! = repeats disagree.

O=C(Nc1ncc(-c2cccc(F)c2)c2c1OCC2)c1ccc(F)c(Cl)c1	none
O=C(c1cccc2c1CCN2C(=O)C1CC1)N1CCCCC1	none
CC(C)C[C@@H]1N[C@H](C(=O)NCC2CC2)Cc2cn(Cc3ccccn3)c3cccc1c23	none
Cn1ncc(N2CCC(CNC(=O)c3cccc(-n4cnnc4)c3)C2)cc1=O (stereo not drawn)	none
CCOc1ccccc1CN1CCC2(CCN(C(=O)c3ccc(C)cc3)CC2)Oc2ccccc21	none
O=C1NC(=NC2CCCCC2)C2(CCN(Cc3ccc(F)cc3)CC2)N1c1cccnc1	none
Cc1onc(C(=O)NCC(=O)N2CCCCCNC(=O)CC2c2ccccc2)c1Cn1cccn1 (stereo not drawn)	none
c1ccc(-c2nc(-c3cnccn3)no2)c(OC2CNC2)c1	none
O=C1Nc2ccccc2CC12CN(Cc1ccc(F)cc1)C2	none
CCCCN(C)C(=O)Cn1ccn2nc(-c3ccc(F)cc3)c(CO)c2c1=O	none
Cc1noc(-c2nc(-c3ccc(OC(C)C)cc3)no2)n1	none
COc1ccc2[nH]c3c(c2c1)CCNC31CCN(C(=O)Cc2cccc(F)c2)CC1	Pf Dd2 growth 7.1µM
Cc1ccccc1CNC[C@H]1O[C@@H]2C[C@@H](CC(=O)N3CCOCC3)O[C@@H]2[C@@H]1O	none
CC(C)(C)CC(=O)N1CCN(c2nc(-c3ccccc3)nc3c2CCC3)CC1	none
CN1C(=O)C2(SCC(=O)N2c2cccc(C(F)(F)F)c2)c2ccccc21 (stereo not drawn)	none
CCc1ccc(-c2nc(CSCC(=O)NCc3ccccc3OC)c(C)o2)cc1	none
O=C(NC[C@H]1OC[C@@H](NC2CCOCC2)[C@@H]1O)c1ccccc1	none
Cc1cccc(N(C)c2nc3ccccc3c3nnc(C)n23)c1	Pf Dd2 growth 0.45µM
O=C(Nc1ccc(F)cc1)C1CCN(c2cc(C(F)(F)F)ncn2)CC1	none
COc1ccc2[nH]c3c(c2c1)CCNC31CCN(C(=O)CC(C)C)CC1	Pf Dd2 growth 7.9µM
CCOc1ccc(C(=O)NCCSc2c(C)[nH]c3ccccc23)cc1OCC	none
COc1ccc(CN2CCc3nc(C(=O)Nc4ccc(Cl)cc4)oc3CC2)cn1	Pf Dd2 growth 2.5µM
COc1cccc(C(=O)N2CCn3c(nn(-c4ccc(C)cc4)c3=O)C2)c1	none
CCCCC(=O)NC1CCN(c2cnn(C)c(=O)c2)CC1	none
CC(C)c1ccc(NC(=O)c2ccc(F)c(S(=O)(=O)N3CCCCCC3)c2)cc1	none
O=C1CC(c2ccccc2)N(Cc2ccc(F)c(F)c2)CCCCCN1 (stereo not drawn)	Pf Dd2 growth 10µM
CCS(=O)(=O)N1CCC(N2C(=O)[C@H](OCCOC)[C@@H]2c2ccncc2)CC1	none
OC1(c2csc(CN3CCN(c4ccccn4)CC3)n2)CCN(CC2CCCCC2)CC1	none
O=C(c1ccc2c(c1)OCO2)N1CCCN(c2cc(-c3ccc(F)cc3)[nH]n2)CC1	none
CC1(C)C[C@H](NC(=O)c2ccccc2)[C@@]2(CCC(=O)NCCN3CCOCC3)CC[C@](C)(O)C[C@@H]12	none
O=C(c1cccnc1)N1CCCC2(C1)C(=NC1CCCC1)NC(=O)N2c1cc(F)cc(F)c1 (stereo not drawn)	none
Cc1cc(C)n(CCC(=O)N2CCC(Cc3nc(-c4ccccc4)n[nH]3)CC2)n1	none
CCc1ccccc1Nc1sc(C(=O)c2ccccc2)c(N)c1S(=O)(=O)c1ccccc1	Pf Dd2 growth 11µM
CCCn1c2ccc(C)cc2c2nnc(SCCN3CCCCC3)nc21	Pf Dd2 growth 8.9µM
COc1ccccc1CNC(=O)[C@H]1CCC[C@H]1NC(=O)c1ccncc1	none
CC(C)C[C@@H]1N[C@H](C(=O)NC2CCC2)Cc2cn(Cc3ccncc3)c3cccc1c23	none
O=C(Cc1ccc2c(c1)OCO2)N1CCCn2nc(C(O)CO)cc2C1 (stereo not drawn)	none
Cc1ccc(NC(=O)Cn2cnc3c(oc4ccccc43)c2=O)cc1	none
CCc1ccc(CNC(=O)c2cc(-c3ccc(Cl)s3)nc3ccccc23)cc1	none
COc1ccc(-c2cc(N3CCCC(NC(=O)c4cccc5[nH]ccc45)C3)n[nH]2)cc1 (stereo not drawn)	none
O=C1c2c(nc(COc3cccc(Cl)c3)n2Cc2ccccc2)NCCN1CC1CC1	none
COCCOC1CCN(S(=O)(=O)c2c(C)noc2C)CC1	none
CN1c2cc(C(=O)NCc3ccccc3)ccc2C(=O)N2CCCCC21 (stereo not drawn)	none
CC(C)(C)c1ccc(C(=O)Nc2ccc(C(O)[C@H]3COCC(=O)N3)cc2)cc1 (stereo partly drawn)	Pf Dd2 growth 10µM
Cc1ccc(NC(=O)c2ccc(N(Cc3ccccc3)S(C)(=O)=O)cc2)cc1	Pf Dd2 growth 6.3µM
CCOc1ccc2c(c1)c(=O)c(S(=O)(=O)c1ccc(Cl)cc1)cn2Cc1ccccc1C	Pf Dd2 growth 13µM
COc1ccc(C(=O)N[C@@H]2CCC[C@@H]2C(=O)NCCCOC(C)C)cn1	none
O=C(Nc1ccc2[nH]ccc2c1)c1cnc2c(c1)N([S+](=O)([O-])c1cccnc1)CCC2	none
CCN1C(=O)CN(C(=O)COc2ccc(F)cc2)CC12CCOCC2	none
CC(C)n1cc(C(=O)N2CC[C@H](N3CCOCC3)[C@H](CCC(=O)O)C2)cn1	none
CCS[C@H]1CCN2C(=O)c3ccccc3NC(=O)[C@H]12	none
O=C(Nc1ccc(F)cc1)c1csc2c1CCCCC2	none
CN(C)c1ccc(-c2nnnn2[C@H]2CO[C@H]3[C@@H]2OC[C@H]3OC(=O)Nc2ccc(Oc3ccccc3)cc2)cc1	none
CCc1ccc(NC(=O)CN2C(=O)C3(SCC(=O)N3c3ccccc3)c3ccccc32)cc1 (stereo not drawn)	Pf Dd2 growth 11µM
Cc1cccc(C)c1Oc1ncccc1CNC(=O)CCN1CCCCO1	none
CC(=O)N1CCC(Oc2ccc(Cl)cc2C(=O)NCCOc2cccnc2)CC1	none
Cc1ccc(C)c(NC(=O)N2CC(n3cc(COc4ccccc4)nn3)C2)c1	none
COc1cc(CNC(=O)c2nc3nc(-c4ccccc4)c(Cl)cc3n2C)cc(OC)c1	Pf Dd2 growth 8.9µM
COc1ccccc1N1CCN([C@@H]2[C@H](O)[C@H](CO)O[C@@H]2CNC(=O)c2ccccc2)CC1	none
COc1ccc(-c2[nH]nc3nc(-c4cc(OC)c(OC)c(OC)c4)cc(C(=O)O)c23)cc1	none
Cc1ccc(C)c(S(=O)(=O)c2nnn3c2nc(Nc2ccc(F)c(Cl)c2)c2sccc23)c1	Pf Dd2 growth 13µM
COc1ccc2c(c1)c(=O)c(S(=O)(=O)c1ccc(Cl)cc1)cn2C	none
CCOC(=O)Cn1c(=O)n(CC2CCCO2)c2nc(-c3ccccc3Cl)nc(C(N)=O)c21 (stereo not drawn)	none
O=c1[nH]c(N2CCOCC2)nc2c1CCN(Cc1cccc(Cl)c1)CC2	none
Cc1noc([C@@H]2CN(C(=O)CC(C)C)C[C@H]2CO)n1	none
O=C(N[C@@H]1CN(Cc2ccoc2)C[C@H]1CO)c1cccnc1	none
COc1cccc(-c2cc3c(=O)n(CCNC(=O)c4cc(Cl)ccc4F)ccn3n2)c1	none
COc1ccc(CN2CCC(N3Cc4ccccc4C3=O)CC2)cc1	none
CCC(C)(C)C(=O)N1CCC2(CC1)N(C)C(=O)CS2(=O)=O	none
